Source: PubChem BioAssay (Tox21)
Results filed as inconclusive are left out. Entries that show only a call come without a potency. Unmarked numbers belong to inactive results. Calls of active or inactive are those of the source. Unless noted, calls come from the whole dose curve; as a rule, active = well fitted curve in the direction sought with a large enough effect in the repeat runs; inconclusive = weak or mixed curves; inactive = no such curve, though single readings can be large; an effect the other way counts as inactive or inconclusive.

Experiments:
[1] = target: Nuclear receptor subfamily 1 group I member 2 (Rattus norvegicus) (UniProt Q9R1A7); assay: Rat pregnane X receptor (rPXR) activation by small molecules, qHTS assay (AID 1346983); details: rPXR luciferase reporter cells, One-Glo luminescence, 24 h; max activation: stronger effect = higher value; note: nearly all actives have a fitted effect of over 20% in size
Method in brief: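 Cell-based rPXR activation assay: rPXR cells, 2,000 per well, rested 5hr at 37 C, then exposed to compounds in DMSO for 24 hr at 37 C. Luciferase activity read by One-Glo luminescence after 30 min at room temperature.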

[2] = target: Nuclear receptor subfamily 1 group I member 2 (Homo sapiens) (UniProt O75469); assay: CYP3A4 induction through human pregnane X receptor (PXR) by small molecules, qHTS assay (AID 1346984); note: nearly all actives have a fitted effect of over 40% in size; note: potency is the fitted concentration of half-maximal effect
Method in brief: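 Human PXR activation is tracked via CYP3A4 promoter-luciferase in DPX-2 (HepG2) cells. Compounds treat cells for 24hr at 37C, and luminescence is read after One-Glo.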

[3] = target: Nuclear receptor subfamily 1 group I member 2 (Homo sapiens) (UniProt O75469); assay: Human pregnane X receptor (PXR) activation by small molecules, qHTS assay (AID 1346985); note: nearly all actives have a fitted effect of over 40% in size; note: potency is the fitted concentration of half-maximal effect
Method in brief: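 DPX-2 cells (HepG2 co-transfected with a PXR response element and a CYP3A4-promoter luciferase construct) were seeded at 2,000 per well, rested 5 hr at 37C, then exposed to DMSO-dissolved compounds for 24 hr. Activation was read as luciferase luminescence.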

[4] = qHTS assay to identify small molecule antagonists of the thyroid receptor (TR) signaling pathway - cell viability counter screen (AID 743064); note: nearly all actives have a fitted effect of over 50% in size; note: potency is the fitted concentration of half-maximal effect
Method in brief: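 Fluorescence from CellTiter-Fluor, added after 23.5 h exposure at 37 °C, reported viability of GH3.TRE-Luc cells co-treated with compound and 1 nM T3. Measured in the same wells as the luciferase TR readout.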

[5] = qHTS assay to identify small molecule antagonists of the estrogen receptor alpha (ER-alpha) signaling pathway - cell viability counter screen (AID 743074; calls by dose curve;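 note: HEK293 cells carrying ER-alpha-UAS-bla reporter stimulated with 17beta-estradiol; nearly all actives have a fitted effect of over 45% in size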)
[6] = target: Estrogen receptor (Homo sapiens) (UniProt P03372); assay: qHTS assay to identify small molecule agonists of the estrogen receptor alpha (ER-alpha) signaling pathway (AID 743075; calls by dose curve;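 note: HEK293 GripTite cells with ER-alpha and UAS-driven beta-lactamase reporter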)
[7] = target: Estrogen receptor (Homo sapiens) (UniProt P03372); assay: qHTS assay to identify small molecule agonists of the estrogen receptor alpha (ER-alpha) signaling pathway using the BG1 cell line (AID 743079); details: BG1Luc4E2 cells, ERE-luciferase agonist, 22 h; activation: at 70.3 µM (top of the series); note: nearly all actives have a fitted effect of over 20% in size; note: potency is the fitted concentration of half-maximal effect
[8] = qHTS assay to identify small molecule antagonists of the estrogen receptor alpha (ER-alpha) signaling pathway using the BG1 cell line (AID 743080; calls by dose curve;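 note: BG1 cells stimulated with 17beta-estradiol alongside compound; nearly all actives have a fitted effect of over 25% in size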)
Method in brief: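 Readout is ONE-Glo luminescence, taken 30 min at room temperature after reagent addition, preceded by a CellTiter-Fluor viability read; BG1-Luc-4E2 cells had received compound and 17beta-estradiol for 21.5 h at 37 C.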

[9] = qHTS assay to identify aromatase inhibitors - cell viability counter screen (AID 743084);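 note: cells stimulated with testosterone during compound exposure; nearly all actives have a fitted effect of over 55% in size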; note: potency is the fitted concentration of half-maximal effect
[10] = target: Estrogen receptor (Homo sapiens) (UniProt P03372); assay: qHTS assay to identify small molecule antagonists of the estrogen receptor alpha (ER-alpha) signaling pathway (AID 743069; active = well fitted curve in the direction sought with a large enough effect in the signal ratio in the repeat runs, not every such curve was filed as active; the % refers to the signal ratio)
Method in brief: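 Beta-lactamase FRET fluorescence is read after 2 hr at room temperature with LiveBLAzer B/G substrate. Before that, ER-alpha-bla HEK293 cells sit 4 hr after plating, then receive compound plus 17beta-estradiol and incubate 18 hr at 37C.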

[11] = qHTS assay to identify small molecule antagonists of the estrogen receptor alpha (ER-alpha) signaling pathway using the BG1 cell line - cell viability counter screen (AID 743081);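 note: compound given together with 17beta-estradiol as the ER stimulus; nearly all actives have a fitted effect of over 45% in size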; note: potency is the fitted concentration of half-maximal effect
[12] = target: Aryl hydrocarbon receptor (Homo sapiens) (UniProt P35869); assay: qHTS assay to identify small molecule that activate the aryl hydrocarbon receptor (AhR) signaling pathway (AID 743085); note: nearly all actives have a fitted effect of over 15% in size; note: potency is the fitted concentration of half-maximal effect;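 for activation: HG2L7.5c1 human HepG2 liver cells with stably integrated DRE-driven firefly reporter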
Method in brief: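 Cell line HG2L7.5c1 (human hepatoma, 20× DRE-luc). Plated, 5 h 37C, compound/DMSO added, 24 h 37C. CellTiter-Fluor 30 min 37C → fluorescence; then ONE-Glo 30 min RT → luminescence.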

Aromatase (Homo sapiens) = Aromatase (Homo sapiens) (UniProt P11511); assay: qHTS assay to identify aromatase inhibitors (AID 743083); note: nearly all actives have a fitted effect of over 55% in size; note: potency is the fitted concentration of half-maximal effect
[13] = target: Peroxisome proliferator-activated receptor gamma (Homo sapiens) (UniProt P37231); assay: qHTS assay to identify small molecule agonists of the peroxisome proliferator-activated receptor gamma (PPARg) signaling pathway (AID 743094; active = well fitted activation curve with a large enough effect in the signal ratio in the repeat runs, not every such curve was filed as active; the % refers to the signal ratio)
Method in brief: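 Cell-based bla reporter, HEK293H background, PPARg-driven UAS. Pre-incubation 5 h, 37C, 5% CO2. Compound 17 h, 37C. Substrate 1 h RT; fluorescence.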

[14] = qHTS assay to identify small molecule antagonists of the thyroid receptor (TR) signaling pathway (AID 743065); note: nearly all actives have a fitted effect of over 55% in size; note: potency is the fitted concentration of half-maximal effect
Method in brief: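 GH3.TRE-Luc rat pituitary cells (two TREs driving luciferase) were dosed with compound, then stimulated with 1 nM T3 (final) for 23.5 h at 37 C. ONE-Glo luminescence was the read-out, with CellTiter-Fluor fluorescence as the cytotoxicity counter-screen.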

[15] = tested on: thyroid hormone receptor (rat, GH3 cells); assay: qHTS assay to identify small molecule agonists of the thyroid receptor (TR) signaling pathway (AID 743066; calls by dose curve)
[16] = qHTS assay to identify small molecule that activate the aryl hydrocarbon receptor (AhR) signaling pathway - cell viability counter screen (AID 743086); note: nearly all actives have a fitted effect of over 45% in size; note: potency is the fitted concentration of half-maximal effect
Method in brief: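 HepG2-AhR-luc (HG2L7.5c1) cells, 4000/well, treated 24 h at 37 C with compound; viability measured as CellTiter-Fluor fluorescence after 30 min in the same wells as the luciferase read.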

Peroxisome proliferator-activated receptor gamma (Homo sapiens), sequence (P37231 whole entry, looked up): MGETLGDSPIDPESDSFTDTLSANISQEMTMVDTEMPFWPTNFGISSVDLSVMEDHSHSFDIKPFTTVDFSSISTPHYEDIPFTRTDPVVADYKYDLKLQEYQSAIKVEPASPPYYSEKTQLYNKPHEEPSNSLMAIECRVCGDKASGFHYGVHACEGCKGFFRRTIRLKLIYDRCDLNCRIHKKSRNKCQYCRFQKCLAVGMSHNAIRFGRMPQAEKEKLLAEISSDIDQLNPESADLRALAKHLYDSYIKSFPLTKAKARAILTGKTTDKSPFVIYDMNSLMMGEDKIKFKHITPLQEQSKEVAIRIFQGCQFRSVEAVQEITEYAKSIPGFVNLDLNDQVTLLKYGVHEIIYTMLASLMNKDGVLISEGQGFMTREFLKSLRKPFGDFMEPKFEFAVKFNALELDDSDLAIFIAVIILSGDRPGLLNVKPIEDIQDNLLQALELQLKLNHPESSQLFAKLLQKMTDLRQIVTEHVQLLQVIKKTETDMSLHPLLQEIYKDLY
Estrogen receptor (Homo sapiens), sequence (P03372 whole entry, looked up): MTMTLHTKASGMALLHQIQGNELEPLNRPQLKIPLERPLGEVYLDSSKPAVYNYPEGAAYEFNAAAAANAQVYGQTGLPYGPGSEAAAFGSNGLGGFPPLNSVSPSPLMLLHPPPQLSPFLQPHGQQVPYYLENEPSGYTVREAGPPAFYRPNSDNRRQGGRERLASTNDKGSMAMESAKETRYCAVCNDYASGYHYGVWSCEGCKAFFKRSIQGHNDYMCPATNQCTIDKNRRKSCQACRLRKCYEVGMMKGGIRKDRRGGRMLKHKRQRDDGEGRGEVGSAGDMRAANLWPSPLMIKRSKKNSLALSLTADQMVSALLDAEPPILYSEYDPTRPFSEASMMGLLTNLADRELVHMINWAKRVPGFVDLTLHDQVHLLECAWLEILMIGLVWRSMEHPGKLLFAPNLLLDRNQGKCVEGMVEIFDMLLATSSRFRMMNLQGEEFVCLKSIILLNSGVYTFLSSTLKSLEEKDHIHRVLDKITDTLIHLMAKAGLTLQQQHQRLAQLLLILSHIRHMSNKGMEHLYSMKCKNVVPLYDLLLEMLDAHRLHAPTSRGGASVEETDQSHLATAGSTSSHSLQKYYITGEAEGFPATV
Aryl hydrocarbon receptor (Homo sapiens), sequence (P35869 whole entry, looked up): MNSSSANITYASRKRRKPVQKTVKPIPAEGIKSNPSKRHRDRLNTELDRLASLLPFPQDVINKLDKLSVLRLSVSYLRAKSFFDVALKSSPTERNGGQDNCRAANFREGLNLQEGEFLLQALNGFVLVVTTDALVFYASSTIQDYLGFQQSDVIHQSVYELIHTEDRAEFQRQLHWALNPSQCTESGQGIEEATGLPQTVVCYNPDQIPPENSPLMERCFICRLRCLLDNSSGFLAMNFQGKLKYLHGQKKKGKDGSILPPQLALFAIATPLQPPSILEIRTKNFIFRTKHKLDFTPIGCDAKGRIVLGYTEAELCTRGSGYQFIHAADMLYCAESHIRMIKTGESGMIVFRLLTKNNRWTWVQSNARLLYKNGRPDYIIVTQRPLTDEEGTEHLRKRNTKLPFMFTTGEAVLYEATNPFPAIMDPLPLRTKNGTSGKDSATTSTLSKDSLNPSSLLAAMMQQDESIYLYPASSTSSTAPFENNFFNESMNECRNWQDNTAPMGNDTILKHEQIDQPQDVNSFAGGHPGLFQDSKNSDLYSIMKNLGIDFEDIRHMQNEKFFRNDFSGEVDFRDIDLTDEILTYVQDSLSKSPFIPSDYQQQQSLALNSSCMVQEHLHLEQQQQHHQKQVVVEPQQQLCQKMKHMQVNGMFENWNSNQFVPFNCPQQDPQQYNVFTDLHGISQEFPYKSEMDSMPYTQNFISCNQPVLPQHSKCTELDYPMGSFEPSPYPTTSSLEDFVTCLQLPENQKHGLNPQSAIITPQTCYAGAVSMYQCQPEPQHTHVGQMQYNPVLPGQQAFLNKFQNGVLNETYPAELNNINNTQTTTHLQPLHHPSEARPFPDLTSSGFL
Nuclear receptor subfamily 1 group I member 2 (Rattus norvegicus), sequence (Q9R1A7 whole entry, looked up): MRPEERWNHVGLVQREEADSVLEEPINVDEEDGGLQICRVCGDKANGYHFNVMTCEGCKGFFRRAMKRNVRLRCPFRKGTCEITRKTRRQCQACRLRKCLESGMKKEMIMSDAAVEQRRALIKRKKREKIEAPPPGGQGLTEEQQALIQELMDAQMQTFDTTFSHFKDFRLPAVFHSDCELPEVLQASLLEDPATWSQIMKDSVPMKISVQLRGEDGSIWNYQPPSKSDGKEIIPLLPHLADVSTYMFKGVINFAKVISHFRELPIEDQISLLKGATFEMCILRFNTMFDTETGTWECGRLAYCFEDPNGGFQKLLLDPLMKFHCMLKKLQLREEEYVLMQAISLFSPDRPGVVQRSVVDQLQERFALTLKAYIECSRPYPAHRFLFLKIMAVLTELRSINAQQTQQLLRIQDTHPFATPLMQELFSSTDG
Aromatase (Homo sapiens), sequence (P11511 whole entry, looked up): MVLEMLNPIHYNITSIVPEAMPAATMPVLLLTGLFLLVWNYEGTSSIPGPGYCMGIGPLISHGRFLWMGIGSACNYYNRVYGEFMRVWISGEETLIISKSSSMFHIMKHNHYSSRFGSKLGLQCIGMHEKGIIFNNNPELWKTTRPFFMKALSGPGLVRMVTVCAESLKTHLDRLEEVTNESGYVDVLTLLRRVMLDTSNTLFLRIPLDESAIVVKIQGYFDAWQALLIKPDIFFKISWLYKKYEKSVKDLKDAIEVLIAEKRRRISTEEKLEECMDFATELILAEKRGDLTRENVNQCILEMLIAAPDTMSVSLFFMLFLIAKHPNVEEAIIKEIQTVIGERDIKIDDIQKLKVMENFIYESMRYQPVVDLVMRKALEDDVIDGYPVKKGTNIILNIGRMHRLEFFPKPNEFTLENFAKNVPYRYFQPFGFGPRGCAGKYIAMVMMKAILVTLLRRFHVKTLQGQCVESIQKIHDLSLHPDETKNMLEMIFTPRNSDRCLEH

Structure (SMILES)	max activation [1]	Potency [2]	Potency [3]	Potency [4]	Potency [5]	Potency [6]	Potency [7]	Potency [8]	Potency [9]	Potency [10]	Potency [11]	Potency [12]	Potency (Aromatase (Homo sapiens))	Potency [13]	Potency [14]	Potency [15]	Potency [16]
Nc1ccc(S(=O)(=O)Nc2ncccn2)cc1	-1.29%	inactive	inactive	–	–	–	–	–	–	–	–	–	–	–	–	–	–
CCC(=O)c1ccc2c(c1)N(CCCN1CCN(CCO)CC1)c1ccccc1S2	-17.5%	14.1 µM (active)	25.1 µM (active)	10.6 µM (active)	inactive	inactive	inactive	inactive	inactive	–	–	–	–	–	–	–	–
CN(C)CCC=C1c2ccccc2C(C)(C)c2ccccc21	6.91%	22.4 µM (active)	25.1 µM (active)	13.3 µM (active)	–	–	inactive	–	inactive	inactive	inactive	inactive	–	–	–	–	–
CCOC(=O)CN[C@@H](C(=O)N1CC[C@H]1C(=O)NCc1ccc(/C(N)=N/O)cc1)C1CCCCC1	–	–	–	–	inactive	inactive	inactive	inactive	–	–	inactive	inactive	inactive	inactive	–	–	–
c1ccc2c(c1)Sc1ccccc1N2CCN1CCCC1	–	10 µM (active)	25.1 µM (active)	11.9 µM (active)	inactive	–	–	–	inactive	–	–	–	inactive	inactive	29.8 µM (active)	inactive	–
C=C[C@]1(C)C[C@@H](OC(=O)CSC(C)(C)CNC(=O)[C@H](N)C(C)C)[C@]2(C)[C@H](C)CC[C@]3(CCC(=O)[C@H]32)[C@@H](C)[C@@H]1O	–	inactive	8.91 µM (active)	2.66 µM (active)	inactive	inactive	–	–	2.98 µM (active)	inactive	5.96 µM (active)	inactive	21.1 µM (active)	–	13.3 µM (active)	inactive	3.76 µM (active)
CN1CCC(CN2c3ccccc3Sc3ccccc32)C1 (centres undefined)	-2.87%	0.891 µM (active)	–	10.6 µM (active)	inactive	inactive	inactive	inactive	inactive	–	inactive	inactive	inactive	–	11.9 µM (active)	–	–
CCC(=O)OCC(=O)[C@@]1(OC(=O)CC)[C@H](C)C[C@H]2[C@@H]3CCC4=CC(=O)C=C[C@]4(C)[C@@]3(F)[C@@H](O)C[C@@]21C	–	–	–	inactive	inactive	–	inactive	–	inactive	–	inactive	inactive	inactive	inactive	–	–	inactive
CC#CCC(C)[C@H](O)/C=C/[C@@H]1[C@H]2C/C(=C/CCCC(=O)O)C[C@H]2C[C@H]1O (some centres undefined)	–	–	–	inactive	inactive	inactive	29.8 µM (active)	inactive	inactive	inactive	–	inactive	inactive	inactive	inactive	inactive	inactive
CCCC(=O)O[C@]1(C(=O)COC(=O)CC)[C@@H](C)C[C@H]2[C@@H]3CCC4=CC(=O)C=C[C@]4(C)[C@@]3(F)[C@@H](O)C[C@@]21C	–	–	–	inactive	inactive	inactive	inactive	–	inactive	–	–	–	inactive	–	inactive	inactive	–
Cc1ccc(C2(O)CCN(CCCC(=O)c3ccc(F)cc3)CC2)cc1	–	–	–	13.3 µM (active)	inactive	inactive	inactive	inactive	inactive	inactive	inactive	–	inactive	–	–	inactive	–
CC(=O)[C@@]1(O)CC[C@H]2[C@@H]3C=C(Cl)C4=CC(=O)CC[C@]4(C)[C@H]3CC[C@@]21C	–	–	–	inactive	inactive	inactive	29.8 µM (active)	–	inactive	–	–	inactive	inactive	–	29.8 µM (active)	inactive	inactive
CN(C)CCCN1c2ccccc2C(C)(C)c2ccccc21	-1.25%	31.6 µM (active)	–	23.7 µM (active)	inactive	inactive	inactive	inactive	inactive	inactive	inactive	inactive	inactive	–	26.6 µM (active)	–	–
N#Cc1ccc2c(c1)N(CCCN1CCC(O)CC1)c1ccccc1S2	-1.43%	–	–	9.44 µM (active)	inactive	inactive	inactive	inactive	inactive	–	inactive	inactive	inactive	inactive	21.1 µM (active)	–	–
O=C1CSC2(CCN(CCCN3c4ccccc4Sc4ccc(Cl)cc43)CC2)N1	2.22%	inactive	–	10.6 µM (active)	–	inactive	–	–	–	–	–	13.3 µM (active)	–	–	10.6 µM (active)	–	–
